Calls of active or inactive are those of the source.
Key:
[1] = tested on: Plasmodium falciparum Sir2 (PF13_0152, Sir2A); test: Plasmodium falciparum Sir2A binding compounds – biochemical, small-molecule microarray, 635 nm fluorescence, primary screen (AID 1098); details: fluorescence 635 nm, higher = more signal;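 further: score merges spot fluorescence intensity with its signal-to-noise ratio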
[2] = probe aDKK1 binding to arrayed compounds – biochemical, biotinylated probe, 635/667 nm fluorescence, primary screen (AID 1099); details: small-molecule microarray, higher = more signal;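 further: score merges 667nm spot fluorescence with signal to noise across triplicate slides; reference of the scale not given here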
[3] = probe aCHRDL2 binding to arrayed compounds – biochemical, biotinylated probe, 635/667 nm fluorescence, primary screen (AID 1100); details: small-molecule microarray, higher = more signal
[4] = change in splice reporter luminescence, either direction, cell-based, HEK293, spliceosome inhibition project, primary screen (AID 1101); details: HEK293 splicing luciferase reporter, 24 h, higher = more signal, called active from +8 up or from −8 down;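 further: HEK293 cells carrying a splicing-competent luciferase reporter gene; test concentration not given here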
[5] = molecular target: Fibroblast growth factor 10 (Homo sapiens) (UniProt O15520); test: compounds binding fibroblast growth factor 10 – biochemical, small-molecule microarray, 635 nm fluorescence, primary screen (AID 1102); details: FGF10 binding, fluorescence 635 nm, higher = more signal
Chain of Fibroblast growth factor 10 (Homo sapiens) (O15520 whole entry, looked up): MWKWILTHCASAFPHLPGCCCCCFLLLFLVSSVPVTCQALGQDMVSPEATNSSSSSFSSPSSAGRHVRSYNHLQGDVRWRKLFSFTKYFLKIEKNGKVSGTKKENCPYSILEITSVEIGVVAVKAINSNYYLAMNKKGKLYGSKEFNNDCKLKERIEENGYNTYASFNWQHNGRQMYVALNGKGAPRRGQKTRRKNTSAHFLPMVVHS

[6] = tested on: glycogen synthase kinase-3 (GSK3A per assay name; protocol says GSK3B); test: compounds binding glycogen synthase kinase-3 – biochemical, small-molecule microarray, 635 nm fluorescence, GSK3A, primary screen (AID 1103); details: fluorescence 635 nm, higher = more signal; further: the record names both GSK3A and GSK3B
[7] = molecular target: Epidermal growth factor receptor (Homo sapiens) (UniProt P00533); test: compounds binding epidermal growth factor receptor – biochemical, small-molecule microarray, 635 nm fluorescence, primary screen (AID 1104); details: EGFR binding, higher = more signal;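 further: score merges 667 nm emission intensity with spot signal to noise over triplicate slides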
Chain of Epidermal growth factor receptor (Homo sapiens) (P00533 whole entry, looked up): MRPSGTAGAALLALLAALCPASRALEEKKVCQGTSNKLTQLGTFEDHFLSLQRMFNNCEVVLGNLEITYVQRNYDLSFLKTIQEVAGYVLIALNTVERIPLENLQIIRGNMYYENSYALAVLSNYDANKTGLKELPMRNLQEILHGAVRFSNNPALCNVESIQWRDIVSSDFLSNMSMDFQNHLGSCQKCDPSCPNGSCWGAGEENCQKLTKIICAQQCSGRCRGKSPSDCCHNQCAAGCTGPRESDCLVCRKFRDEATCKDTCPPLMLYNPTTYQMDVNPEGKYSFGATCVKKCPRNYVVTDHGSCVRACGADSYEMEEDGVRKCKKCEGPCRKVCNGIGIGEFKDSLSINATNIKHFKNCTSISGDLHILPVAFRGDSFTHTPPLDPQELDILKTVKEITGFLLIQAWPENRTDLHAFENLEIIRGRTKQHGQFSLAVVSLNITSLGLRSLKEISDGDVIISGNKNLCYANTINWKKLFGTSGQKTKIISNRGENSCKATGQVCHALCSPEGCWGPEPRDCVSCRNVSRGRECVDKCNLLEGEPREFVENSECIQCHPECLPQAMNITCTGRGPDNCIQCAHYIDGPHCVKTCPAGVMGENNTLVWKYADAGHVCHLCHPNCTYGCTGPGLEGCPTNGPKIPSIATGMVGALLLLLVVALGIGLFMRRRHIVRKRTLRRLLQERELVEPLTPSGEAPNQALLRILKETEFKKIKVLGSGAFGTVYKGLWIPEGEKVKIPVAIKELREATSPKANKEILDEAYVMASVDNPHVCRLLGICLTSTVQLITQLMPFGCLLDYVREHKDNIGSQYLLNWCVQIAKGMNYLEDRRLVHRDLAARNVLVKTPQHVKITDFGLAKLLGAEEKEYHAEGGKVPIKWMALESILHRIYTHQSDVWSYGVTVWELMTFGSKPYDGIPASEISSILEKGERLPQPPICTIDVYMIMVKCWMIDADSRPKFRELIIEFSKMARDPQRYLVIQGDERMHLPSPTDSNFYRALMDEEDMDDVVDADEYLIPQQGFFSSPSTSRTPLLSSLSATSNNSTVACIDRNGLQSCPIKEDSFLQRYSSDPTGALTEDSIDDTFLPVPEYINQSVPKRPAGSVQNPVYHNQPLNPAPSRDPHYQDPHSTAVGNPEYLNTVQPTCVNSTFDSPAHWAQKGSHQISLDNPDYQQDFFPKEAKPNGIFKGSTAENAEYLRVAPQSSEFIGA

[8] = molecular target: Follistatin-related protein 3 (Homo sapiens) (UniProt O95633); test: compounds binding follistatin-related protein 3 – biochemical, small-molecule microarray, 635 nm fluorescence, primary screen (AID 1105); details: FSTL3 binding, higher = more signal;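 further: score merges emission near 667 nm and signal to noise per printed spot across three slides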
Chain of Follistatin-related protein 3 (Homo sapiens) (O95633 whole entry, looked up): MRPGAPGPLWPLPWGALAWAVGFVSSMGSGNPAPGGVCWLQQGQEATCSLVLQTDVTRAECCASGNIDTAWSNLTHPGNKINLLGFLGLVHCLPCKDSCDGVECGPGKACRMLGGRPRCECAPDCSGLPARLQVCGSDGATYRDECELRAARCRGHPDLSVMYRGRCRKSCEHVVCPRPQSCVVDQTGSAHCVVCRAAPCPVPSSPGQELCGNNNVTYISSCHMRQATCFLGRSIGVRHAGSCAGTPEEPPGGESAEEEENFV

[9] = molecular target: Dickkopf-related protein 1 (Homo sapiens) (UniProt O94907); test: small molecules binding DKK1 protein – biochemical, small-molecule microarray, 635 nm fluorescence scan, primary screen (AID 1106); details: higher = more signal;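 further: score merges emission near 667 nm with signal to noise over three replicate slides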
Chain of Dickkopf-related protein 1 (Homo sapiens) (O94907 whole entry, looked up): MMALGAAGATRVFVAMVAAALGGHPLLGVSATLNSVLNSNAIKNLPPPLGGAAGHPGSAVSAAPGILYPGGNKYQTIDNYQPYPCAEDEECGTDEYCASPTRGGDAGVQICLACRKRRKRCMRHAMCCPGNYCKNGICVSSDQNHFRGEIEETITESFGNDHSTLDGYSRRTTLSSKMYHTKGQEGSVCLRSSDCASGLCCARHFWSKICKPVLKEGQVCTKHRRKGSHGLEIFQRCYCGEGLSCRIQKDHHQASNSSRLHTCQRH

[10] = tested on: Inhibin beta A chain (activin A); test: small molecules binding activin A – biochemical, small-molecule microarray, 635 nm fluorescence scan, primary screen (AID 1107); details: INHBA, higher = more signal;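 further: mouse activin A protein probed at 4.33 µg/mL on printed slides; score merges bound-protein fluorescence near 667 nm with spot signal-to-noise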

| Structure (SMILES) | composite z-score [1] | composite z-score [2] | composite z-score [3] | z-score [4] | composite z-score [5] | composite z-score [6] | composite z-score [7] | composite z-score [8] | composite z-score [9] | composite z-score [10] |
| --- | --- | --- | --- | --- | --- | --- | --- | --- | --- | --- |
| CC(C)CN1C(=O)[C@@]2(c3ccc([N+](=O)[O-])cc3)CC(=O)N(C3CCCCC3)[C@@H]2c2ccc(CO)cc21 | 0.103 | -0.0495 | 0.867 | 0.256 (inactive) | -0.935 | -1.27 | -1.31 | -1.21 | -1.38 | 0.294 |
| CN(C)CCCCCCNC(=O)[C@@H]1C[C@@H]2C(=O)N[C@@H](CCCC[N+](C)(C)C)C(=O)N2[C@@H]1c1ccc(O)cc1 | 0.626 | -0.0429 | -0.397 | -0.0575 (inactive) | 0.421 | 0.467 | -0.144 | 0.0663 | 1.61 | -0.181 |
| O=C1C2C=CC(C(O)COCc3ccccc3)N(Nc3ccc([N+](=O)[O-])cc3)C2C(=O)N1c1ccccc1 (stereo not given) | 1.06 | 0.735 | 0.889 | -1.44 (inactive) | 1.05 | 1.32 | 0.42 | 1.22 | 0.111 | 0.976 |
| CC(=O)NCCCC[C@@H]1NC(=O)[C@H]2C[C@@H](C(=O)NCCCCCNC(=O)CS)[C@@H](c3ccc(O)cc3)N2C1=O | 0.273 | 0.143 | 0.762 | -0.372 (inactive) | 0.157 | -0.252 | -0.578 | -0.84 | -0.186 | -0.0107 |
| Cc1ccc(C2C3C(=O)CC4C(=O)N(c5ccccc5)C(=O)C4C3CN2S(=O)(=O)c2ccc(C)cc2)cc1 (stereo not given) | 0.0792 | 1.24 | 1.05 | 0.495 (inactive) | 0.924 | 0.816 | 0.381 | 0.773 | 0.112 | 0.385 |
| CO[C@H]1O[C@H](CO)[C@@H](OC(=O)Nc2cccc(F)c2)[C@H](OC(=O)Nc2ccccc2)[C@H]1OC(=O)Nc1ccccc1 | 1.46 | -0.0312 | 0.55 | -0.0505 (inactive) | 1.52 | 1.35 | 0.162 | 1.49 | 0.18 | 0.417 |
| CCOC(=O)C1=C[C@@H](C(C)C)N(S(=O)(=O)c2ccc(C)cc2)[C@H]1c1ccccc1F | 0.906 | 0.398 | 0.603 | 1.2 (inactive) | 0.668 | 0.791 | 0.6 | 0.965 | 0.336 | 0.442 |
| C=CCN(Cc1ccccc1)C(=O)C(c1cccs1)N(C(=O)/C=C\C(=O)O)c1ccc(CCOCCO)cc1 (stereo not given) | 1.33 | -0.291 | 0.486 | -1.2 (inactive) | -2.15 | -1.28 | -1.43 | -1.27 | -2.18 | -0.753 |
| CC1CC/C=C\[C@H]2OC34C=CCN(Cn5nnc6ccccc65)C(=O)[C@H]3N(CCCCCO)C(=O)[C@@H]4C2C(=O)O1 (stereo not given in full) | 0.285 | -0.415 | 0.598 | 0.271 (inactive) | -1.26 | -1.32 | -0.494 | -0.186 | -1.27 | -0.318 |
| Cc1ccc(S[C@]2(C(=O)O)CC(=O)N(Cc3ccccc3C(F)(F)F)[C@@H]2c2ccc(CO)cc2I)cc1 | -0.135 | -0.537 | 0.337 | -1.15 (inactive) | -0.39 | -0.518 | -1.11 | -1 | -1.28 | 1.16 |
| C=CCOC(=O)[C@H]1[C@@H]2C(=O)O[C@@H](c3ccccc3)[C@@H](c3ccccc3)N2[C@@H](c2ccc(OCCOC(=O)[C@@H]3C[C@@H]4C(=O)N5CCC[C@H]5C(=O)N4[C@@H]3c3cccc(OCCO)c3)cc2)[C@]12C(=O)Nc1ccc(I)cc12 | 1.59 | -0.214 | -0.158 | 0.0567 (inactive) | 1.42 | 1.15 | 0.702 | 1.39 | 1.2 | 0.76 |
| CC(CO)N1C(=O)[C@@H]2C3C(=O)OCCC/C=C\[C@H]3OC23C=CCN(CCN2CCOCC2)C(=O)[C@@H]13 (stereo not given in full) | 0.238 | -0.412 | -0.48 | -0.669 (inactive) | 0.516 | 0.494 | -0.493 | 0.124 | 0.281 | 0.693 |
| CN(C)CCCC[C@@H]1NC(=O)[C@H]2C[C@@H](C(=O)NCCCCCN)[C@@H](c3cccc(OCCO)c3)N2C1=O | 1.11 | 1.33 | 1.04 | 0.0522 (inactive) | 1.2 | 1.06 | 0.0076 | 0.0876 | 0.453 | 1.41 |
| CN1CCC(CCCO)=CC1c1cccs1 (stereo not given) | 0.238 | -0.391 | -0.141 | 0.697 (inactive) | -0.095 | 0.0706 | -0.185 | -0.61 | 0.208 | 0.233 |
| COCCOC(=O)N1C(=O)[C@@]2(c3cc(C#CCCO)ccc31)[C@H](c1ccc(O)cc1)N1[C@H](c3ccccc3)[C@H](c3ccccc3)OC(=O)[C@H]1[C@@H]2C(=O)N1CCN(c2ncccn2)CC1 | 1.71 | -0.365 | -0.0062 | -0.0232 (inactive) | 1.11 | 1.31 | 0.36 | 0.899 | 0.417 | 1.29 |
